Screens deposited in PubChem by The Scripps Research Institute Molecular Screening Center.
Most compounds without a hit are left out; they make up all but 1.1% or so of the library.
HTR5A inv ag: inverse agonist of human HTR5A in OPRM1-OPRD1 counter-screen | P47898 | HTR5A cell line, luminescence, inverse agonism | inhibition, % at 9.3 µM | 340,000 compounds, 0.083% hits; in the data active means inhibition mostly above about 23%, no sharp cut-off; inactive means mostly below about 18%;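 further: 0% = cells with DMSO and 100% = no-cell wells with DMSO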
Target sequence (P47898 whole entry, looked up): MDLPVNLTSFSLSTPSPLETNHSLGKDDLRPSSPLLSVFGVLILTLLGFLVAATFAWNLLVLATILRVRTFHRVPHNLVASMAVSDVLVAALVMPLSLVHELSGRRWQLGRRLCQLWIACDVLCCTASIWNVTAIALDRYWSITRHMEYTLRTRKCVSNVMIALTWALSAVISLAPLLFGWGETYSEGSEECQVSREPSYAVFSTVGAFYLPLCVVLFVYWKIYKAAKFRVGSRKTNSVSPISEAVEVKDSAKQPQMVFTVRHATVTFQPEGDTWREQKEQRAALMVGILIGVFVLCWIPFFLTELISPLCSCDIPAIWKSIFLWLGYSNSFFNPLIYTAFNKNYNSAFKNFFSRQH
MOR-DOR ag-1: agonists of human mu-delta opioid receptor heterodimerization | 340,000 compounds, 0.3% hits | P35372+P41143 | activation, % at 9.3 µM | cells, OPRM1-OPRD1 heterodimerization, luminescence;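 further: 0% = vehicle-treated cells and 100% = reference agonist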
HTR5A ag ctr: counter-screen for OPRM1-OPRD1 agonists: human HTR5A agonism | HTR5A agonist assay, luminescence, cell-based | activation, % at 9.3 µM | 340,000 compounds, 0.61% hits | AID 504692; in the data active means activation mostly above about 9.5%, no sharp cut-off; inactive means mostly below about 7.6%;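 further: 0% = cells with vehicle only and 100% = reference agonist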
MOR-DOR inv ag: inverse agonists of human mu-delta opioid receptor heterodimerization | cell-based MOR-DOR heterodimer luminescence, inverse agonism | P35372+P41143 | 340,000 compounds, 0.21% hits | inhibition, % at 9.3 µM; in the data active means inhibition above about 22%, passing the limit was not always enough;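 further: 0% = cells with DMSO and 100% = wells without cells with DMSO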
MOR-DOR ag-2: promotes OPRM1-OPRD1 heterodimerization in HTR5A counter-screen | shares compounds with HTR5A ag ctr | U2OS counter-screen cells, complementation luminescence, 3 h | activation, % at 9.3 µM | 800 compounds, 13% hits
HTR5A ag confirm: confirmation of human HTR5A agonists. shares compounds with HTR5A ag ctr. HTR5A agonist cell assay, luminescence. activation, % at 9.3 µM. 800 compounds, 17% hits; in the data active means activation above about 17%;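 further: 0% = cells with vehicle only and 100% = full reference agonist response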
Active calls of the source: *; . = not tested or not shown; ! = not confirmed by another sample. Unless noted, no stated cut-off is given here; in the data, active means activation above about 18%; inactive means the rest.

SMILES	HTR5A inv ag	MOR-DOR ag-1	HTR5A ag ctr	MOR-DOR inv ag	MOR-DOR ag-2	HTR5A ag confirm
Cc1c(C(=O)Nc2ccc(S(=O)(=O)NCC3CCCO3)cc2)cccc1[N+](=O)[O-] (stereo unspecified)	-5	-2	2	9	.	.
CC(NS(=O)(=O)c1ccc2c(c1)oc(=O)n2C)c1ccccc1 (stereo unspecified)	14	1	-5	-5	.	.
O=C(c1cccc(Cl)c1)N(Cc1cccs1)C1CCS(=O)(=O)C1 (stereo unspecified)	8	2	-3	-12	.	.
O=S(=O)(Nc1ccc(Cl)c(Cl)c1)N1CCOCC1	-14	-3	-6	21	.	.
O=C1C=C(c2cc(C(F)(F)F)cc(C(F)(F)F)c2)C[C@@H](c2ccc(Cl)cc2)C1	23	4	-9	-21	.	.
CCCOC(=O)C(=O)NNc1ccccc1	-6	0	2	0	.	.
CN(CC(=O)NC1CCN(Cc2ccccc2)CC1)S(=O)(=O)c1ccc(Br)s1	-25	3	15*	-16	1	1
CCCCCCCCCCOC(=O)Cn1c(COc2ccccc2OC)[n+](C)c2ccccc21	-53	9	14*	-41	37*	9
CN(C)c1cccc(C(=O)NCC2CCCO2)c1 (stereo unspecified)	-50	-3	20*	14	4	0
CCN(CC(=O)NC1CCCC1)S(=O)(=O)c1ccc(Br)cc1	19	-4	3	20	.	.
COc1ccc(OC)c(NC(=O)CSc2nc3nc(C)cc(C)n3n2)c1	-41	-2	17*	9	0	-3
CC1=NNC(=O)/C1=C\c1cn(-c2ccccc2)nc1-c1ccc(Cl)cc1	-75	5	23*	-27	-2	-5
Cc1ccc(OCC(=O)N(C)CC(=O)Nc2ccc(Cl)c(C(F)(F)F)c2)c([N+](=O)[O-])n1	-37	2	15*	-6	-3	-6
CCCCc1cc(=O)oc2cc(OCC(=O)NC3CCN(Cc4ccccc4)CC3)ccc12	-9	2	15*	-10	5	8
COc1ccc(OC)c(NC(=O)N2CCCC(C(=O)c3ccccc3OC)C2)c1 (stereo unspecified)	4	0	-1	2	.	.
COc1ccccc1CCC(=O)NCCCn1ccc2ccccc21	-14	1	-3	-10	.	.
COc1ccc2[nH]cc(CCNC(=O)C3CCCCC3)c2c1	-145	-1	52*	7	-2	-7
O=C(COc1cccc(Br)c1)NN=C1c2ccccc2-c2ccccc21	-12	-2	1	12	.	.
O=C(c1ccc(Cn2c(=S)[nH]c3ccccc3c2=O)cc1)N1CCN(c2ccccn2)CC1	-43	3	16*	-15	0	-3
O=C(NCCc1c[nH]c2ccccc12)C1CCN(c2nnc(N3CCCC3=O)s2)CC1	-118	-2	42*	8	2	47*
CCc1ccccc1NC(=O)Cn1nc(C(F)(F)F)c2c1CCC2	11	1	-9	-6	.	.
Fc1ccc(CN2CCN(C(c3ccccc3)c3ccccc3)CC2)cc1	4	16	-1	-76	.	.
CS(=O)(=O)c1ccc2nc(NC(=O)CCNC(=O)c3ccc([N+](=O)[O-])cc3)sc2c1	-59	3	20*	-17	1	4
CCN(CC)S(=O)(=O)c1cc(NC(=O)CN2CCN(c3ccccn3)CC2)ccc1C	1	-2	6	11	.	.
COc1ccccc1N1CCN(C(=O)c2cccc(C(=O)N3CCN(c4ccccc4OC)CC3)c2)CC1	-36	0	15*	0	4	-4
SMILES	HTR5A inv ag	MOR-DOR ag-1	HTR5A ag ctr	MOR-DOR inv ag	MOR-DOR ag-2	HTR5A ag confirm
CCc1ccc(NC(=O)CCS(=O)(=O)c2ccc(Cl)cc2)cc1	12	1	-4	-4	.	.
O=C(NC(=S)Nc1ccccc1C(=O)O)c1cncc(Br)c1	-7	-3	2	13	.	.
CC(C)C[C@H](NC(=O)NCc1ccc(F)cc1)C(=O)O	-15	-2	2	10	.	.
CCN1CCN(c2cc(-c3ccccc3)nc3cc(-c4cccc(F)c4)nn23)CC1	-8	10	14*	-45	11	-3
Cc1c(/C=N/n2cnnc2)c2ccccc2n1CCOc1ccc(Cl)cc1	-10	1	6	-4	.	.
CC(C)(C)c1ccc(C(=O)NN=C2CCCC2)cc1	-24	2	15*	-10	1	1
CCCCN(C)C(=O)c1cc2cc3ccc(OC)cc3nc2s1	-90	1	21*	-3	0	-14
Cc1nn(-c2ccccc2)c(Cl)c1C(=O)NCCN(C)C	-6	1	15*	-4	0	1
Cc1nc2nc(SCC(=O)NCCCN3CCCC(C)C3)nn2c(C)c1Cc1ccccc1Cl (stereo unspecified)	-16	-3	2	15	.	.
Cc1ccc2nc(-c3ccccc3O)c(Nc3ccc4c(c3)OCCO4)n2c1	-54	0	20*	1	4	37*
O=Cc1c(NCc2ccccc2Cl)c2ccccc2[nH]c1=O	-10	-1	3	5	.	.
COc1cccc(CN2CCCC(C(=O)c3ccc4c(c3)OCO4)C2)c1OC (stereo unspecified)	10	0	0	2	.	.
Cc1ccc(NC(=O)/C=C/c2ccc(S(=O)(=O)N3CCOCC3)cc2)cc1S(=O)(=O)N(C)C	-12	1	3	-8	.	.
O=C1N(c2ccccc2C(F)(F)F)O[C@@]1(c1ccccc1)C1CCCC1	-78	4	29*	-22	-1	-3
Cc1ccccc1/C=N/Nc1ncnc2nc[nH]c12	8	-2	14*	13	28*	3
COC(=O)[C@@]1(Cc2ccccc2)[C@H]2C(=O)N(Cc3ccccc3)C(=O)[C@H]2[C@H]2CN=C(SC)N21	-4	-5	1	23	.	.
CN(Cc1ccccc1Cl)C(=O)c1cnccc1C(F)(F)F	-4	-2	15*	11	0	3
Oc1ccc(C2CNCCc3c2cc(O)c(O)c3Cl)cc1 (stereo unspecified)	9	0	32*!	-2	2	56*
COc1ccc(C)cc1NC(=O)COC(=O)c1ccc2c(c1)OCCO2	-47	9	19*	-36	-1	0
Cc1nc(Nc2ccc(Cl)cc2)c(C#N)c(=O)[nH]1	-43	-2	16*	12	0	2
O=C(COC(=O)/C=C/c1ccc(C(F)(F)F)cc1)NC(=O)NCc1ccco1	-48	1	20*	-2	119*	1
COc1cccc(CNC(=O)CN(C)S(=O)(=O)c2ccc3c(c2)n(C)c(=O)c(=O)n3C)c1	6	-4	-2	18	.	.
N/C(Cc1ccc(Cl)c(Cl)c1)=N\OC(=O)c1cccs1	-104	1	44*	-4	2	1
O=C1OCCC1Sc1nnc(-c2cccs2)n1Cc1ccccc1 (stereo unspecified)	-3	8	15*	-44	-3	-2
